Source: PubChem BioAssay AID1347076 (National Center for Advancing Translational Sciences (NCATS), 2019)
Out of some 400,000 compounds screened, about 13,000 (3.2%) were called active. Another 18% or so got no clear call; they are omitted. For the sample, actives were picked, then their nearest neighbours and some compounds at random. Unmarked numbers belong to inactive results. Calls follow the shape of the dose curve; as a rule, active = well fitted cell-killing curve with a large enough effect; inconclusive = small, poorly fitted or top-dose-only effect, or effect the other way; inactive = flat fitted curve, though single readings scatter.

assay: qHTS assay for MDR1-selective chemotherapeutics: Primary screen using the drug-selected MDR subline cells KB-V1; details: KB-V1 MDR cells viability, CellTiter-Glo, 72 h; series mostly up to 46.1 µM; activity change, negative = cytotoxicity: at the top concentration; also: nearly all actives have a fitted effect of over 60% in size
Outline: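 Compound-treated KB-V1 multidrug-resistant cells, 72 h, 37 degrees C; viability by CellTiter-Glo. Fitted qHTS curves give the values.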
% is scaled to controls: 0 for no effect and ±100 for the full control effect; potency is read from the fitted curve at half-maximal effect.

SMILES	activity change, negative = cytotoxicity	Potency
Cc1cccc(N2CCN(C(=O)c3cccc(S(=O)(=O)N4CCc5ccccc5C4)c3)CC2C)c1 (configuration not stated)		2.59 µM (active)
CCOC(=O)C1(C)CCCN(C(=O)c2ccc(N(C)C)cc2)C1 (configuration not stated)	3.14%	
CC(C)CNC(=O)C1(C)CCCN1C(=O)CSc1ccccc1 (configuration not stated)	2.38%	
CC(=O)c1ccccc1NC(=O)COC(=O)C1COc2ccccc2O1 (configuration not stated)	10.8%	
C=CCc1ccc(OCCOc2cccc(/C=N/n3cnnc3)c2)c(OC)c1	-18.5%	
CCOc1ccc(NC(=O)Nc2ccc(N(C)C(C)=O)cc2)cc1	9.89%	
CC(C)(C)C(=O)Nc1ccc(-c2cn3cccnc3n2)cc1	1.27%	
O=C(Nc1ccccc1C(F)(F)F)c1nc(S(=O)(=O)Cc2ccccc2F)ncc1Cl	10.7%	
CCCCn1nnnc1C(c1ccccc1)N1CCN(c2ccccc2OC)CC1 (configuration not stated)	-12.7%	
CC(=O)Nc1ccc2nc(NC(=O)CS(=O)(=O)c3ccc(F)cc3)sc2c1	-2.91%	
CC(C)C[C@H]1CNC(=S)N1C[C@H]1CCCN1C[C@H](Cc1ccc(O)cc1)N1C[C@H](Cc2ccc(O)cc2)N(CC2CCCCC2)C1=S	-8.38%	
CN(C)c1ccc(/C=C/C=C/c2ccnc3ccccc23)cc1		6.51 µM (active)
Clc1ccc(CN2CCCCCC2)cc1Cl	-11.5%	
O=C(Nn1cnc2ccccc2c1=O)c1ccccc1	-7.07%	
O=C(COC(=O)c1cncc(Br)c1)Nc1ccc(S(=O)(=O)N2CCOCC2)cc1	19.1%	
CCCC1=Nc2cc(C(=O)NCCN3CCCC3)ccc2Sc2ccccc21	-2.03%	
COc1ccc(CCNC(=O)c2cc3sccc3n2C)cc1OC		20.6 µM (active)
Cc1cc(C)c(S(=O)(=O)NCC(c2ccc3c(c2)OCO3)N2CCOCC2)c(C)c1 (configuration not stated)		10.3 µM (active)
CCOC(=O)c1c(NC(=S)SC)sc(C(=O)N2CCc3ccccc3C2)c1C	10.7%	
CCCn1nc(NC(=O)C(C)C)c2cc3cc(OC)ccc3nc21	2%	
CN1CCN(S(=O)(=O)c2cccc(C(=O)N3CCc4ccccc43)c2)CC1	-7.71%	
O=C(CCn1c(SCC(=O)c2ccccc2)nc2ccccc2c1=O)NCc1ccc(F)cc1		7.31 µM (active)
COCCn1c(CN(Cc2ccccc2)Cc2ccccc2)nc2c1c(=O)n(C)c(=O)n2C	-15.9%	
COC(=O)C1NN=C(C(=O)c2ccc(Br)cc2)C1c1cccc(Br)c1 (configuration not stated)		23.1 µM (active)
O=C(CSc1ccc(-c2ccco2)nn1)Nc1cccc(F)c1		10.3 µM (active)
O=C(CN1c2ccccc2S(=O)(=O)c2ccccc21)Nc1cccc(C(F)(F)F)c1	-7.05%	

SMILES	activity change, negative = cytotoxicity	Potency
O=C(Cn1cnc2c(cnn2-c2ccccc2)c1=O)NCc1ccccc1		5.17 µM (active)
COc1ccc(CCCNC(=O)C2Cc3c(-c4cccc(C(N)=O)c4)ccnc3O2)cc1 (configuration not stated)	-6.13%	
COc1ccc(C(=O)NCC[N+](C)(C)C)cc1	4.17%	
CCS(=O)(=O)N1CCc2cc(C(=O)NCc3ccc(OC)cc3)ccc21	3.83%	
Cc1ccccc1NC(=O)Cc1nc(COC(=O)C(C)(C)Oc2ccc(Cl)cc2)cs1	9.47%	
CC(C)NC(=O)C1(C)CCCCCN1C(=O)c1ccc(-c2ccccc2)cc1 (configuration not stated)	-1.14%	
CC(C)Cn1c(=O)c2ccccc2n2c(-c3cccc(Cl)c3)nnc12	0%	
C=CCOC(=O)c1ccccc1C(=O)OCC=C	28.4%	
CC12CCC(C(=O)N(NC(=O)c3ccccc3O)C1=O)C2(C)C (configuration not stated)		3.26 µM (active)
Clc1ccc(-c2cccc3nccn23)cc1	-9.65%	
Cc1cc(Cl)ccc1OCCCC(=O)NCc1ccncc1		16.4 µM (active)
CC(=NCc1ccco1)C1=C(O)c2ccccc2C1=O	-27.6%	
O=C(NC1CCCC1)C1c2ccccc2OCC(=O)N1CC(F)(F)F (configuration not stated)	-2.65%	
COc1ccccc1N1CCN(C(=O)c2cc(=O)c3cc(C)ccc3o2)CC1	-19.3%	
COc1ccccc1-c1nnc2n1N=C(c1ccc(OC(F)F)c(OCC3CC3)c1)CS2	-13%	
O=C(O)c1ccccc1Cc1ccc(F)c2ccccc12	10.8%	
COc1ccc(CCNC(=O)C(=O)NCC2CCCN2S(=O)(=O)c2cccs2)cc1OC (configuration not stated)	-25.2%	
Cc1nc(SCC(=O)N2CCc3ccccc3C2)c2c(C)c(C)sc2n1		18.4 µM (active)
O=C(NCc1ccccc1Cl)c1csc([C@@H]2O[C@H](CO)[C@@H](O)[C@H]2O)n1	12.3%	
c1cc(-c2nn[nH]n2)ccc1CN1CCCCC1	-12.7%	
CCCn1c(NCc2ccccc2F)nc2ccccc21	-3.96%	
O=C(Nc1ccccc1C(=O)N1CCCCCC1)c1ccccc1Cl	-6.29%	
Cc1nn(Cc2ccc(Cl)cc2)c(Cl)c1/C=N/NC(=O)c1cccnc1	1.6%	
Cc1cccc(-c2cnc(C(O)c3cc(C)cc(C)c3)[nH]2)c1 (configuration not stated)	-1.95%	
COc1ccccc1OCc1nc2ccccc2s1	-20%	
FC(F)(F)c1cccc(NC(=S)Nc2cccc(Cl)c2)c1	-18.3%	

SMILES	activity change, negative = cytotoxicity	Potency
COc1cccc(-c2cnc3c(NC(C)=O)cc(-c4cccc(NC(C)=O)c4)cn23)c1	3.14%	
Cc1nn(Cc2ccc(C(=O)N3N=C(C(F)F)CC3(O)C(F)F)cc2)c(C)c1[N+](=O)[O-] (configuration not stated)		8.2 µM (active)
CCOC(=O)c1c(-c2ccc(OC)cc2)oc2ccc(OCc3ccc(C(=O)OC)cc3)cc12	1.92%	
COc1ccc(C(=O)Cc2cnn(-c3ccccc3)c2)c(O)c1	6.65%	
CCOC(=O)C1CCN(Cc2nnc(-c3cccc(Br)c3)o2)CC1	-8.01%	
CC1(C)CN(Cc2cccnc2)C(=O)[C@H]1CC(=O)Nc1ccc(Br)cc1	-10.6%	
COc1ccc(-c2[nH]nc(-c3ccccc3)c2-c2nc3ccccc3[nH]2)cc1	-2.23%	
CCOC(=O)c1c(NC(=O)CSc2nnc(CN3CCOCC3)n2C)sc2c1CCCC2		5.8 µM (active)
CC(=O)c1cccc(-c2cnc3c(NC=O)cc(-c4cccc(C(=O)N(C)C)c4)cn23)c1	14.1%	
CC(=O)Nc1cccc(-c2ccnc3c2CC(C)(C(=O)NCc2ccco2)O3)c1 (configuration not stated)	-1.06%	
COc1ccc2c(c1)CCc1c(C(=O)Nc3cc(C)ccc3O)noc1-2	11.3%	
CCCC(=O)N1CCC1(C)C(=O)NCc1ccc(SC)cc1 (configuration not stated)	-29.3%	
CCC(=O)N1CCc2cc(Br)cc(S(=O)(=O)CCC(=O)NCc3ccccc3OC)c21	24.4%	
O=C(CSc1ccccc1)Nc1cccc(S(=O)(=O)N2CCCCC2)c1	3.31%	
Cc1ccc(S(=O)(=O)Nc2nc(C)cc(-n3nc(C)cc3C)n2)cc1	2.01%	
COc1ncnc2c1ncn2CCCNCCN1CCOCC1	70.3%	
COc1ccc(Br)cc1C1CC(=O)Nc2c1c(C)nn2-c1nc(C)cc(C)n1 (configuration not stated)	3.24%	
COc1ccc(NC(=O)C2(C)Cc3c(-c4ccc(C(N)=O)cc4)ccnc3O2)cc1 (configuration not stated)	-8.96%	
Brc1ccc2ncnc(NCc3cccnc3)c2c1	3.72%	
N#CCCN(C(=S)Nc1ccc(Cl)c(Cl)c1)C1CCCCC1	-15%	
Cc1ccc2cccc(NC(=O)C(C)Oc3ccc(C)c(C)c3)c2n1 (configuration not stated)	0.037%	
CCCCNC(=O)c1ccccc1NC(=O)C1=C(C)OCCS1	-18.7%	
Cc1nnc(NC(=O)CSc2nccn2-c2cccc(C)c2C)s1		9.2 µM (active)
C[C@]1(C(=O)NCCc2c[nH]c3ccccc23)C=C[C@@H](Cc2ccccc2)N1C(=O)c1ccccc1	-0.929%	
C=CCn1c(=O)c(C(=O)NCc2ccc3c(c2)OCO3)c(O)c2ccccc21	-9.99%	
CCN(CC)C(=O)C(C)N1c2cccc3cccc(c23)S1(=O)=O (configuration not stated)	-11.9%	

SMILES	activity change, negative = cytotoxicity	Potency
COc1ccc(Cn2c(=O)sc3ccccc32)cc1OC		2.59 µM (active)
CCCCCCCNc1ccc(/C=C/c2ccnc3ccccc23)cc1	-14.4%	
Cc1nn(-c2ccccc2)c(C)c1/C=C/C(=O)OC(C)C(N)=O (configuration not stated)		23.1 µM (active)
C(=C\c1ccccc1)/CSc1nnc(-c2cccnc2)n1Cc1ccco1	0%	
CN1CCN(C(CNC(=O)c2ccccc2F)c2ccc3c(c2)OCO3)CC1 (configuration not stated)	-3.27%	
Cc1ccc(-c2nc3c(C)cc(Br)cn3c2Cc2ccccc2)cc1	-18.7%	
COc1ccc2[nH]c3c(C)c4cc[n+](C)cc4c(C)c3c2c1	11.5%	
CCCCc1ccc(S(=O)(=O)NC(=O)C2(C)CCN2C(=O)c2c(C)noc2C)cc1 (configuration not stated)	-17.6%	
Cc1cc(NC(=O)c2cc(-c3cccs3)on2)nn1Cc1ccc(Cl)cc1		9.2 µM (active)
O=C1CC2(CCCCC2)Oc2ccc(OCC(=O)N3CCOCC3)cc21		11.6 µM (active)
C[C@@H]1Cn2cnc(C(=O)Nc3ccc(CNC(=O)OC(C)(C)C)cc3)c2C(=O)N1	-13.1%	
COc1ccc(S(=O)(=O)N2CCC(C(=O)NCCC(=O)Nc3ccccc3OC)CC2)cc1	6.15%	
COc1cc(Cl)c(C)cc1NC(=O)CSc1nnc(-c2ccco2)n1CC(C)C		4.11 µM (active)
CCCn1nc(NS(=O)(=O)c2ccc(F)cc2)c2cc3ccccc3nc21	14.6%	
CCc1nc2ccc(C(=O)Nc3cccc(OC)c3)cn2c1N(CCC(C)C)CCN(C)C	3.09%	
Cc1ccc(-c2nc3ccccc3[nH]2)cc1N		10.3 µM (active)
Cc1cc(-c2csc(N)n2)c(C)n1Cc1ccccc1	-1.04%	
CCCNC(=O)c1ccccc1NC(=O)CSCc1ccc(OC)cc1	-14.4%	
CC(C)c1ccc(NC(=O)c2cc(S(=O)(=O)N3CCc4ccccc4C3)ccc2F)cc1	-14.2%	
COc1cccc(OC)c1C(=O)N1CCN(Cc2ccccc2F)CC1	2.02%	
CNCC(O)CN1CCN(c2ccccc2OC)CC1 (configuration not stated)	-1.79%	
CCNS(=O)(=O)c1ccc(CCC(=O)N2CCN(c3cc(Cl)ccc3C)CC2)cc1		14.6 µM (active)
c1ccc2c(c1)nnn2-c1ccncc1	0.884%	
CCOc1cc(C2C(C(=O)OC)=C(C)NC3=C2C(=O)c2ccccc23)ccc1O (configuration not stated)	0.212%	
